# From PubChem BioAssay AID1159580 (chemical genetic matrix, 2015)
# “And” between values parts separate entries of the source, which are not always exact repeats. Equal entries are not always repeated. The campaign covered roughly 5,500 compounds. About 2,000 (36%) were called active. Roughly 18% stayed inconclusive and do not appear here. Cut-off read from the data, not from the text of the source: active = normalized growth mostly below about 0.91 (no sharp cut-off); inconclusive = no clear call, values can overlap the other calls; inactive = mostly above about 0.92. The list shows a part of the results.
# Test: chemical genetic growth profiling, strain panel (AID 1159580);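 note: tested at 20 µM; growth read once vehicle control cultures reached saturation at 30 °C; 1 = growth at the plate median or of vehicle wells; lower values mean less growth of the strain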
# Conditions: S. cerevisiae deletion strains, growth OD
structure (smiles),measurement,setting,value
CC/C(=C(/CC)c1ccc(O)cc1)c1ccc(O)cc1,normalized growth,"locus YAL021C, strain ccr4, stronger effect = lower value",1.09 [resistant] (active)
same,normalized growth,"locus YAL026C, strain drs2, stronger effect = lower value",0.958 (inactive)
same,normalized growth,"locus YAL030W, strain snc1, stronger effect = lower value",1 (inactive)
same,normalized growth,"locus YBL061C, strain skt5, stronger effect = lower value",1 (inactive)
same,normalized growth,"locus YBR009C, strain hhf1, stronger effect = lower value",0.953 (inactive)
same,normalized growth,"locus YBR021W, strain FUR4, stronger effect = lower value",0.992 (inactive)
same,normalized growth,"locus YBR023C, strain chs3, stronger effect = lower value",0.984 (inactive)
same,normalized growth,"locus YBR171W, strain sec66, stronger effect = lower value",0.987 (inactive)
same,normalized growth,"locus YBR229C, strain ROT2, stronger effect = lower value",1 (inactive)
same,normalized growth,"locus YBR231C, strain swc5, stronger effect = lower value",1.03 (inactive)
same,normalized growth,"locus YBR279W, strain paf1, stronger effect = lower value",0.961 (inactive)
same,normalized growth,"locus YCL011C, strain gbp2, stronger effect = lower value",0.976 (inactive)
same,normalized growth,"locus YCL016C, strain dcc1, stronger effect = lower value",0.943 (inactive)
same,normalized growth,"locus YCL029C, strain bik1, stronger effect = lower value",0.962 (inactive)
same,normalized growth,"locus YCL061C, strain MRC1, stronger effect = lower value",1 (inactive)
same,normalized growth,"locus YCL069W, strain vba3, stronger effect = lower value",0.987 (inactive)
same,normalized growth,"locus YCR088W, strain abp1, stronger effect = lower value",1.02 (inactive)
same,normalized growth,"locus YDL005C, strain med2, stronger effect = lower value",1.01 (inactive)
same,normalized growth,"locus YDL035C, strain GPR1, stronger effect = lower value",0.867 (inactive)
same,normalized growth,"locus YDL040C, strain nat1, stronger effect = lower value",1.01 (inactive)
same,normalized growth,"locus YDL074C, strain BRE1, stronger effect = lower value",0.776 (active)
same,normalized growth,"locus YDL101C, strain DUN1, stronger effect = lower value",0.963 (inactive)
same,normalized growth,"locus YDL185W, strain tfp1, stronger effect = lower value",0.997 (inactive)
same,normalized growth,"locus YDL192W, strain arf1, stronger effect = lower value",0.991 (inactive)
same,normalized growth,"locus YDR001C, strain nth1, stronger effect = lower value",1.01 (inactive)
same,normalized growth,"locus YDR069C, strain doa4, stronger effect = lower value",1.02 (inactive)
same,normalized growth,"locus YDR101C, strain arx1, stronger effect = lower value",0.961 (inactive)
same,normalized growth,"locus YDR137W, strain rgp1, stronger effect = lower value",0.49 (active)
same,normalized growth,"locus YDR150W, strain NUM1, stronger effect = lower value",1.01 (inactive)
same,normalized growth,"locus YDR159W, strain sac3, stronger effect = lower value",0.905 (inactive)
same,normalized growth,"locus YDR162C, strain NBP2, stronger effect = lower value",0.754 (active)
same,normalized growth,"locus YDR195W, strain ref2",1.2 [resistant] (active)
same,normalized growth,"locus YDR297W, strain sur2, stronger effect = lower value",1 (inactive)
same,normalized growth,"locus YDR318W, strain mcm21, stronger effect = lower value",0.952 (inactive)
same,normalized growth,"locus YDR334W, strain swr1, stronger effect = lower value",1.04 (inactive)
same,normalized growth,"locus YDR335W, strain msn5, stronger effect = lower value",1.02 (inactive)
same,normalized growth,"locus YDR388W, stronger effect = lower value",0.991 (inactive)
same,normalized growth,"locus YDR392W, strain spt3, stronger effect = lower value",0.869 (inactive)
same,normalized growth,"locus YDR502C, strain sam2, stronger effect = lower value",0.955 (inactive)
same,normalized growth,"locus YEL003W, strain gim4, stronger effect = lower value",1 (inactive)
same,normalized growth,"locus YEL037C, strain rad23, stronger effect = lower value",1.01 (inactive)
same,normalized growth,"locus YEL061C, strain CIN8 (second series), stronger effect = lower value",1.03 (inactive)
same,normalized growth,"locus YEL061C, strain CIN8, stronger effect = lower value",0.999 (inactive)
same,normalized growth,"locus YER015W, strain faa2, stronger effect = lower value",0.945 (inactive)
same,normalized growth,"locus YER016W, strain bim1, stronger effect = lower value",0.958 (inactive)
same,normalized growth,"locus YER110C, stronger effect = lower value",1.03 (inactive)
same,normalized growth,"locus YER111C, strain swi4, stronger effect = lower value",1.05 (inactive)
same,normalized growth,"locus YER155C, strain BEM2 (second series), stronger effect = lower value",1.03 (inactive)
same,normalized growth,"locus YER155C, strain BEM2, stronger effect = lower value",0.979 (inactive)
same,normalized growth,"locus YER167W, strain BCK2, stronger effect = lower value",0.984 (inactive)
same,normalized growth,"locus YFR010W, strain ubp6, stronger effect = lower value",1.04 (inactive)
same,normalized growth,"locus YGL078C, strain dbp3, stronger effect = lower value",0.977 (inactive)
same,normalized growth,"locus YGL086W, strain mad1, stronger effect = lower value",0.955 (inactive)
same,normalized growth,"locus YGL167C, strain pmr1, stronger effect = lower value",0.995 (inactive)
same,normalized growth,"locus YGL173C, strain kem1, stronger effect = lower value",0.959 (inactive)
same,normalized growth,"locus YGL227W, strain vid30, stronger effect = lower value",1.03 (inactive)
same,normalized growth,"locus YGL240W, strain doc1, stronger effect = lower value",0.98 (inactive)
same,normalized growth,"locus YGL248W, strain PDE1, stronger effect = lower value",0.915 (inactive)
same,normalized growth,"locus YGL253W, strain hxk2, stronger effect = lower value",0.989 (inactive)
same,normalized growth,"locus YGR135W, strain pre9, stronger effect = lower value",0.962 (inactive)
same,normalized growth,"locus YGR252W, strain gcn5, stronger effect = lower value",0.921 (inactive)
same,normalized growth,"locus YHR013C, strain ard1, stronger effect = lower value",1.09 (inactive)
same,normalized growth,"locus YHR027C, strain rpn1, stronger effect = lower value",0.98 (inactive)
same,normalized growth,"locus YHR030C, strain SLT2, stronger effect = lower value",0.98 (inactive) and 0.958 (inactive)
same,normalized growth,"locus YHR079C, strain IRE1 (second series), stronger effect = lower value",1.01 (inactive)
same,normalized growth,"locus YHR079C, strain IRE1, stronger effect = lower value",0.96 (inactive)
same,normalized growth,"locus YHR094C, strain hxt1, stronger effect = lower value",1 (inactive)
same,normalized growth,"locus YHR129C, strain ARP1, stronger effect = lower value",0.976 (inactive)
same,normalized growth,"locus YHR142W, strain chs7, stronger effect = lower value",1.03 (inactive)
same,normalized growth,"locus YHR200W, strain rpn10, stronger effect = lower value",0.991 (inactive)
same,normalized growth,"locus YIL066C, strain RNR3, stronger effect = lower value",0.937 (inactive)
same,normalized growth,"locus YIL073C, strain SPO22, stronger effect = lower value",1.21 (inactive)
same,normalized growth,"locus YIL125W, strain kgd1, stronger effect = lower value",0.995 (inactive)
same,normalized growth,"locus YIR030C, strain dcg1, stronger effect = lower value",0.998 (inactive)
same,normalized growth,"locus YJL092W, strain hpr5, stronger effect = lower value",1 (inactive)
same,normalized growth,"locus YJL095W, strain BCK1 (second series), stronger effect = lower value",0.982 (inactive)
same,normalized growth,"locus YJL095W, strain BCK1, stronger effect = lower value",0.795 (active) and 0.97 (inactive)
same,normalized growth,"locus YJL115W, strain asf1, stronger effect = lower value",1.04 (inactive)
same,normalized growth,"locus YJL129C, strain trk1, stronger effect = lower value",0.94 (inactive)
same,normalized growth,"locus YJL134W, strain LCB3, stronger effect = lower value",1 (inactive)
same,normalized growth,"locus YJL154C, strain vps35, stronger effect = lower value",0.997 (inactive)
same,normalized growth,"locus YJL164C, strain tpk1, stronger effect = lower value",0.944 (inactive)
same,normalized growth,"locus YJL166W, strain qcr8, stronger effect = lower value",0.958 (inactive)
same,normalized growth,"locus YJL168C, strain set2, stronger effect = lower value",1 (inactive)
same,normalized growth,"locus YJL187C, strain SWE1 (second series), stronger effect = lower value",0.923 (inactive)
same,normalized growth,"locus YJR043C, strain POL32, stronger effect = lower value",0.952 (inactive)
same,normalized growth,"locus YJR066W, strain TOR1, stronger effect = lower value",0.938 (inactive)
same,normalized growth,"locus YJR075W, strain HOC1, stronger effect = lower value",0.959 (inactive)
